Test results: PubChem BioAssay (NCI)
Compounds without any hit were thinned out: in the full panel of roughly 83,000, 20% have a hit.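 Step 1: grow cells in 96-well plates. Step 2: add test compound at a single concentration. Step 3: incubate 48 h. Step 4: record percent growth.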 Unmarked numbers belong to inactive results. The source made the active and inactive calls. The calls were made as follows: active = growth percent below 10; inactive = the rest.

How the values were obtained:
Assay in all cases: NCI-60 one-dose screen, 48 h (100 = growth as untreated, 0 = no growth, -100 = all killed)
Details in all cases: 10 µM unless noted
[1] = tested on: NCI-H23 lung
[2] = tested on: NCI-H226 lung
[3] = tested on: NCI-H322M lung
[4] = tested on: HOP-62 NSCLC
[5] = tested on: NCI-H460 lung
[6] = tested on: HOP-92 NSCLC
[7] = tested on: NCI-H522 lung
[8] = tested on: A549/ATCC NSCLC
[9] = tested on: 786-0 renal
[10] = tested on: COLO 205 colon
[11] = tested on: DU-145 prostate
[12] = tested on: K-562 leukemia
[13] = tested on: MALME-3M melanoma
[14] = tested on: MDA-MB-231 breast
[15] = tested on: RXF 393 renal
[16] = tested on: SF-268 CNS
[17] = tested on: SF-295 CNS
[18] = tested on: SF-539 CNS
[19] = tested on: UACC-257 melanoma
[20] = tested on: M14 melanoma

Compound: O=S(=O)(NCCCNc1cc(-c2c(-c3cccc(O)c3)nc3sccn23)ccn1)c1cccc2ccccc12
- growth [1]: 39.8%
- growth [2]: 41.1%
- growth [3]: 78.8%
- growth [4]: 67.2%
- growth [5]: 39.7%
- growth [6]: 97.3%
- growth [7]: 51.2%
- growth [8]: 58.9%
- growth [9]: 51.2%
- growth [10]: 35.5%
- growth [11]: 42.4%
- growth [12]: 21.3%
- growth [13]: 48.4%
- growth [14]: 72.2%
- growth [15]: 41.1%
- growth [16]: 41.5%
- growth [17]: 34.3%
- growth [18]: 72.2%
- growth [19]: 61.2%
- growth [20]: 45.4%

Compound: COC(=O)/C=C1\S/C(=N\Nc2ccc([N+](=O)[O-])cc2[N+](=O)[O-])N(C2CCCCC2)C1=O
- growth [1]: 60%
- growth [2]: 80.7%
- growth [3]: 99.3%
- growth [4]: 86.8%
- growth [5]: 35.1%
- growth [6]: 8.36% (active)
- growth [7]: 43.6%
- growth [8]: 87.6%
- growth [9]: 61.1%
- growth [10]: 42.5%
- growth [11]: 44.2%
- growth [12]: 17.8%
- growth [13]: 87.5%
- growth [14]: 59.8%
- growth [15]: 62%
- growth [16]: 71%
- growth [17]: 77.1%
- growth [18]: 69.2%
- growth [19]: 80.1%
- growth [20]: 78.1%

Compound: Cc1cccc2c3c(sc12)C(c1ccc(Cl)cc1)C(C#N)=C(/N=C/c1ccc(Cl)cc1)O3 (stereo not given)
- growth [1]: 27.2%
- growth [2]: 18%
- growth [3]: 49.9%
- growth [4]: 42%
- growth [5]: 6.47% (active)
- growth [6]: 96.5%
- growth [7]: 22.8%
- growth [8]: 30.9%
- growth [9]: 31.9%
- growth [10]: 0.544% (active)
- growth [11]: 20.1%
- growth [12]: 8.84% (active)
- growth [13]: 56.6%
- growth [14]: 28.5%
- growth [15]: -15.3% (active)
- growth [16]: 44.6%
- growth [17]: 1.19% (active)
- growth [18]: -13.7% (active)
- growth [19]: 65.1%
- growth [20]: 4.4% (active)

Compound: Cn1cc(-c2ccc3cc(-c4ccc(CC(=O)Nc5cc(C(C)(C)C)nn5C)cc4)cnc3c2)cn1
- growth [1]: 5.37% (active)
- growth [2]: -17% (active)
- growth [3]: 21.4%
- growth [4]: 15.9%
- growth [5]: 9.41% (active)
- growth [6]: 21.1%
- growth [7]: 10.8%
- growth [8]: 17.1%
- growth [9]: 21.4%
- growth [10]: 16.2%
- growth [11]: 14.8%
- growth [12]: 13.8%
- growth [13]: -9.19% (active)
- growth [14]: -15% (active)
- growth [15]: -18.6% (active)
- growth [16]: 17.4%
- growth [17]: 16.7%
- growth [18]: 15.7%
- growth [19]: 13.1%
- growth [20]: 11.1%

Compound: COc1ccc2sc3c(NCCCN(C)C)nc4ccccc4c3c(=O)c2c1
- growth [1]: 56.7%
- growth [2]: 82.4%
- growth [3]: 80.3%
- growth [4]: 74.7%
- growth [5]: -69.5% (active)
- growth [6]: 20%
- growth [7]: 79.4%
- growth [8]: 73.9%
- growth [9]: 68.5%
- growth [10]: -1.26% (active)
- growth [11]: 41.3%
- growth [12]: -21.9% (active)
- growth [13]: 58%
- growth [14]: -6.11% (active)
- growth [15]: 44.1%
- growth [16]: 66.4%
- growth [17]: 83.7%
- growth [18]: 1.35% (active)
- growth [19]: 76.7%
- growth [20]: -57.8% (active)

Compound: Cn1cc(-c2cc3ncnc(Nc4ccc(CC(=O)Nc5cc(C(C)(C)C)on5)cc4)c3s2)cn1
- growth [1]: 50.2%
- growth [2]: 26%
- growth [3]: 32.9%
- growth [4]: 58.1%
- growth [5]: 28.4%
- growth [6]: 35.8%
- growth [7]: 36.3%
- growth [8]: 21.6%
- growth [9]: 36%
- growth [10]: 24.7%
- growth [11]: 29.9%
- growth [12]: 11.1%
- growth [13]: 43.4%
- growth [14]: 34.4%
- growth [15]: 19.3%
- growth [16]: 31.6%
- growth [17]: 49.9%
- growth [18]: 15.7%
- growth [19]: 59.3%
- growth [20]: 21.1%

Compound: Cc1nc(S(=O)(=O)c2ccccc2)c(S(=O)(=O)Cc2ccc([N+](=O)[O-])cc2)o1
- growth [1]: 103%
- growth [2]: 88%
- growth [3]: 100%
- growth [4]: 88.4%
- growth [5]: 98.5%
- growth [6]: 83.1%
- growth [7]: 68.8%
- growth [8]: 97.6%
- growth [9]: 89.1%
- growth [10]: 112%
- growth [11]: 91.3%
- growth [12]: 80.1%
- growth [13]: 95.2%
- growth [14]: 98.1%
- growth [15]: 93.2%
- growth [16]: 89.2%
- growth [17]: 114%
- growth [18]: 104%
- growth [19]: 85.4%
- growth [20]: 86.3%

Compound: COc1cc(C(=O)c2cc(C)c3[nH]c4ccc(C)cc4c3c2C)cc(OC)c1OC
- growth [1]: 16.7%
- growth [2]: 54.4%
- growth [3]: 39.9%
- growth [4]: 38.9%
- growth [5]: 6.57% (active)
- growth [6]: 29.2%
- growth [7]: 19.8%
- growth [8]: 20.9%
- growth [9]: 19.4%
- growth [10]: -19.2% (active)
- growth [11]: 1.16% (active)
- growth [12]: 11.5%
- growth [13]: 34.3%
- growth [14]: 27.6%
- growth [15]: 36.8%
- growth [16]: 29.3%
- growth [17]: 11.7%
- growth [18]: 0.519% (active)
- growth [19]: 68.8%
- growth [20]: 23.7%
